test system: PPARg:RXRa 270nM:90nM, anti-RXR (NR concentration 270 nM, RXRa partner concentration 90 nM); experiment: PBM binding z-score (relative to random genomic background probes); higher = stronger binding; sequences stand for … in GC…GCGATTGACAGCGTAGAATGAAGG
Outline: (§1)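 Binding buffer was PBS pH 7.4 with 2% milk, 0.02% Triton X-100, 1 mM DTT, 0.2 mg/mL BSA and 0.4 mg/ml salmon testes DNA. In it, ligand-free nuclear receptor dimers were incubated 1 h on custom Agilent 4×180K protein-binding microarrays carrying double-stranded probes. Antibodies against each partner (one per run) detected binding, and z-scores were calculated against random background probes after regression normalization of scanned fluorescence.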

Row | Sequence | PBM binding z-score
1 | GCGACTGGGGCAAAGCGGGTTACCATAAGGTTGG | 1.47
2 | AGAATGAGGTTATACGTAGATCAGGAAAGAAAGT | 1.97
3 | ATATGTAGGTTAGCTGGGGCCATTCAGACTAGGC | 2.56
4 | TCTAGCAGGCCAGAGGGTCAATCAAGAGGTACGG | 3.01
5 | ACTTACGGGTCAACGAGGTGATAGCACGCGTATA | 5
6 | CCTACTGGGCCACGAAAGGTCATTGTTTCAGTGA | 4.79
7 | ATACCAAGGTGATCGTCAGGTCGTTGATACTAAC | 0.265
8 | CCGCCTAGGTCAGGGCCAGTATAGGAGGAACGTT | 0.881
9 | ATCTCTAGGTAACGTTCAGTGAAAGATCGATAGA | 0.792
10 | CATACAGGGTCAGGTAGGCCAGAGTAGGGACGGC | 2.92
11 | CATACAGGGTCAGCTAGGCCAGAGTAGGGACGGC | 3.06
12 | ATAACGAGGGCAATGAGTTGATAGCACGGGTGGC | 1.31
13 | CTTACAGGGTCAGCTAGGCCAGAGTAGGGACGGC | 3.24
14 | TCTTGTAGATCAACAGGAGGTTACGAAAGATCGA | 1.65
15 | CCGCCTGGGGCAGAAAGGTTACCATACCATCCGG | 1.25
16 | ATGGAAAGGTCGACGAGGTGAGTATACACCGTTT | 2.93
17 | TCTTGTAGATCAATAGAGGTTACGAAAGTGCGCT | 1.79
18 | TCTATTAGTTGAAGGGCAACTGACGAGTCCGTTT | 2.28

test system: PPARg:RXRa 30nM:10nM, anti-RXR (NR concentration 30 nM, RXRa partner concentration 10 nM); experiment: as above
Outline: as §1

Row | Sequence | PBM binding z-score
19 | CGAACGAAGGCATGAGTTGATAGCAAATGCCGAT | -0.739
20 | AGTCAAAGTTCAACTAGGTAACGTAAGATATGCT | 4.2
21 | CCTTCCGGGTCACGAGGTTATAGCACGACGAGCG | 3.82
22 | CCTACTGGGCCCAGGTCATTGATCAGTCAAAGCA | 0.0346
23 | CTACCAAGGTGAACAAGGTAGTTGATTACTATTC | 0.0377
24 | TCTATAAGTTGATTAGGGCAACCGAAACAGCGGA | 3.59
25 | CCTAGCAGGCCAATATGGGTCACTCAAGGCTTGA | 0.00421
26 | GCTCGGAGGCCAAGGTCAGAGCTTTGTCCGTAGA | -0.393
27 | GCTATTAGATGAAAGGGCAACCGAATGATTCTCG | 4.56
28 | CCCACTGGGCCATCAGGTCATTGATATCAACGTT | 1.18
29 | ACAGACAGGTGATGAAGGAAACTCAGGCTATCAT | 0.224
30 | ACTAGTTGGTCAGCTGAGGTCACGCACAATTCGG | 0.707
31 | ATCTCTAGGTAACAAGTTCAGTTAAAGAGAGGAC | 0.996
32 | CGTCAAAGTTCAACTAAGGTAACGTAAAGCACGC | 2.32
33 | CCTAGCAGGCCAGGGCCACTCAAGCATTTCGCTT | -1.24
34 | CCTACTGGGCCATCAGGTCTTTGATATCAACGTT | 0.0943
35 | AGTCAAAGTTCATCTAGGTAACGTCAGATATGCT | 3.63
36 | ACTAGCAGGCCAAGGGTCACTCATGATTAGTCCG | 6.27
37 | TCATATAGGTAAAGGTGAAAGTTGAACGATATGA | 5.22
38 | TGAATGAGTTTAAAGATCAGGGAACGTGGCGTCG | 1.35

Row | Sequence | PBM binding z-score
39 | CGTCCACGGTCAATGCTAGGTCAGTGAAAGCATT | -0.646
40 | CAAACTCGGTCACCGGAAGGTCAAAGTCCGCATG | 1.23
41 | GCGACTGGGGCAAAGCGGGTTACCATAAGGTTGG | -0.245
42 | AGAATGAGGTTATACGTAGATCAGGAAAGAAAGT | 0.878
43 | ATATGTAGGTTAGCTGGGGCCATTCAGACTAGGC | 0.952
44 | TCTAGCAGGCCAGAGGGTCAATCAAGAGGTACGG | 2.27
45 | ACTTACGGGTCAACGAGGTGATAGCACGCGTATA | 2.26
46 | CCTACTGGGCCACGAAAGGTCATTGTTTCAGTGA | 1.73
47 | ATACCAAGGTGATCGTCAGGTCGTTGATACTAAC | 0.184
48 | CCGCCTAGGTCAGGGCCAGTATAGGAGGAACGTT | -0.497
49 | ATCTCTAGGTAACGTTCAGTGAAAGATCGATAGA | 0.317
50 | CATACAGGGTCAGGTAGGCCAGAGTAGGGACGGC | 0.655
51 | CATACAGGGTCAGCTAGGCCAGAGTAGGGACGGC | 0.957
52 | ATAACGAGGGCAATGAGTTGATAGCACGGGTGGC | 0.221
53 | CTTACAGGGTCAGCTAGGCCAGAGTAGGGACGGC | 0.782
54 | TCTTGTAGATCAACAGGAGGTTACGAAAGATCGA | 2.53
55 | CCGCCTGGGGCAGAAAGGTTACCATACCATCCGG | -0.385
56 | ATGGAAAGGTCGACGAGGTGAGTATACACCGTTT | 1.17
57 | TCTTGTAGATCAATAGAGGTTACGAAAGTGCGCT | 2.79
58 | TCTATTAGTTGAAGGGCAACTGACGAGTCCGTTT | 3.74

test system: PPARg:RXRa 90nM:30nM, anti-RXR (NR concentration 90 nM, RXRa partner concentration 30 nM); experiment: as above
Outline: as §1

Row | Sequence | PBM binding z-score
59 | CGAACGAAGGCATGAGTTGATAGCAAATGCCGAT | -0.741
60 | AGTCAAAGTTCAACTAGGTAACGTAAGATATGCT | 6.24
61 | CCTTCCGGGTCACGAGGTTATAGCACGACGAGCG | 6
62 | CCTACTGGGCCCAGGTCATTGATCAGTCAAAGCA | 0.505
63 | CTACCAAGGTGAACAAGGTAGTTGATTACTATTC | 0.215
64 | TCTATAAGTTGATTAGGGCAACCGAAACAGCGGA | 2.83
65 | CCTAGCAGGCCAATATGGGTCACTCAAGGCTTGA | 1.15
66 | GCTCGGAGGCCAAGGTCAGAGCTTTGTCCGTAGA | 0.573
67 | GCTATTAGATGAAAGGGCAACCGAATGATTCTCG | 5.76
68 | CCCACTGGGCCATCAGGTCATTGATATCAACGTT | 2.86
69 | ACAGACAGGTGATGAAGGAAACTCAGGCTATCAT | -0.159
70 | ACTAGTTGGTCAGCTGAGGTCACGCACAATTCGG | 2.16
71 | ATCTCTAGGTAACAAGTTCAGTTAAAGAGAGGAC | 1.57
72 | CGTCAAAGTTCAACTAAGGTAACGTAAAGCACGC | 4.08
73 | CCTAGCAGGCCAGGGCCACTCAAGCATTTCGCTT | -1.48
74 | CCTACTGGGCCATCAGGTCTTTGATATCAACGTT | 1.01
75 | AGTCAAAGTTCATCTAGGTAACGTCAGATATGCT | 5.58
76 | ACTAGCAGGCCAAGGGTCACTCATGATTAGTCCG | 7.65
77 | TCATATAGGTAAAGGTGAAAGTTGAACGATATGA | 5.99
78 | TGAATGAGTTTAAAGATCAGGGAACGTGGCGTCG | 1.46

Row | Sequence | PBM binding z-score
79 | CGTCCACGGTCAATGCTAGGTCAGTGAAAGCATT | -0.669
80 | CAAACTCGGTCACCGGAAGGTCAAAGTCCGCATG | 3.26
81 | GCGACTGGGGCAAAGCGGGTTACCATAAGGTTGG | 0.845
82 | AGAATGAGGTTATACGTAGATCAGGAAAGAAAGT | 1.47
83 | ATATGTAGGTTAGCTGGGGCCATTCAGACTAGGC | 2.06
84 | TCTAGCAGGCCAGAGGGTCAATCAAGAGGTACGG | 2.91
85 | ACTTACGGGTCAACGAGGTGATAGCACGCGTATA | 4.11
86 | CCTACTGGGCCACGAAAGGTCATTGTTTCAGTGA | 4.24
87 | ATACCAAGGTGATCGTCAGGTCGTTGATACTAAC | 0.227
88 | CCGCCTAGGTCAGGGCCAGTATAGGAGGAACGTT | -0.0982
89 | ATCTCTAGGTAACGTTCAGTGAAAGATCGATAGA | 0.669
90 | CATACAGGGTCAGGTAGGCCAGAGTAGGGACGGC | 2.16
91 | CATACAGGGTCAGCTAGGCCAGAGTAGGGACGGC | 2.2
92 | ATAACGAGGGCAATGAGTTGATAGCACGGGTGGC | 0.999
93 | CTTACAGGGTCAGCTAGGCCAGAGTAGGGACGGC | 2.02
94 | TCTTGTAGATCAACAGGAGGTTACGAAAGATCGA | 1.91
95 | CCGCCTGGGGCAGAAAGGTTACCATACCATCCGG | 0.357
96 | ATGGAAAGGTCGACGAGGTGAGTATACACCGTTT | 1.95
97 | TCTTGTAGATCAATAGAGGTTACGAAAGTGCGCT | 2.24
98 | TCTATTAGTTGAAGGGCAACTGACGAGTCCGTTT | 3.07

From the supplement of paper PMC6555819
